GRIN3A LBD mod = binders of NR3A ligand-binding domain, primary screen, biophysical, differential scanning fluorimetry, uHTS. Glutamate receptor ionotropic, NMDA 3A (GRIN3A) ligand-binding domain. NR3A LBD differential scanning fluorimetry, Tm shift; 0% = protein alone, 100% = glycine-bound protein. Tm shift relative to glycine control, % at 25 µM. actives 2.5% (n = 340,000). AID 1259313, 2017;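 active means melting temperature shift of at least 10% of the positive control shift, at one fixed dose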
MPTP inh = mitochondrial permeability transition pore inhibitors, primary screen, biochemical, isolated mouse mitochondria, absorbance. Ca2+ swelling absorbance, 30 min. inhibition, % at 10 µM. actives 1.4% (n = 360,000);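 active means inhibition of 50% or more, scaled per plate between neutral and stimulator controls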;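 further: 0% = DMSO wells given calcium and 100% = 1 mM EGTA wells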
pCIP destab = p/CIP-EGFP fusion destabilizers, primary screen, fluorescence, F442A cells; actives 0.01% (n = 290,000); Q05BA5; decrease of EGFP signal, % at 10 µM; 16 h;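 active means EGFP signal decrease of at least 30% at 10 µM or well 3 SD below plate mean, unless failing retest; inactive means the rest, including hits failing retest or dose response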
beta cell repl = inducers of MIN6 beta-cell proliferation, primary screen, ATP luminescence, uHTS | MIN6 cells proliferation, ATPlite luminescence, 48 h; cells starved in 0.2% serum; 100% = growth in 10% serum | proliferation, % at 10 µM | actives 0.29% (n = 330,000) | AID 2380, 2010;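 active means compounds whose signal lies at least 3.5 SD above the mean of all wells on their plate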;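 further: 0% = DMSO-treated cells in low-serum medium and 100% = 10% serum control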
FAS-TE inh = FAS thioesterase domain inhibitors, primary screen, biochemical, fluorescence intensity, uHTS. recombinant FAS-TE, OMFH fluorogenic substrate, fluorescence endpoint. AID 602261, 2012. actives 0.67% (n = 360,000). Fatty acid synthase (Homo sapiens), P49327. inhibition, % at 15 µM;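 active means compounds whose normalised, plate-corrected inhibition of enzyme fluorescence in the single-dose primary screen is 50% or more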;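 further: 0% = DMSO with enzyme and 100% = substrate without enzyme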
MPTP counter = fluorescence retest of MPTP screen hits in isolated mitochondria, single concentration; shares compounds with MPTP inh; membrane potential, Rhodamine 123 fluorescence; inhibition, % at 10 µM; actives 78% (n = 5,000); in the data active means inhibition above about 22%;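 further: 0% = DMSO vehicle and 100% = positive control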
MPTP swell DR = mitochondrial permeability transition pore inhibitors, dose response, biochemical, absorbance, uHTS hits; IC50, µM; shares compounds with MPTP inh; actives 58% (n = 780); isolated mitochondria swelling; AID 651561, 2012; in the data active means IC50 below about 20 µM
MPTP cs DR = fluorescent counter-screen in isolated mitochondria, dose response, counter-screen for MPTP inhibitor project, biochemical, fluorescence, uHTS hits; shares compounds with MPTP inh; isolated mitochondria counterscreen, fluorescence read-out; IC50, µM; actives 49% (n = 780); in the data active means IC50 below about 80 µM
* marks the source's active call; other numbers are inactive results; i = inactive; · = no result shown. Hits are enriched below; roughly 4.1% of the tested compounds scored in any of these assays.

SMILES	GRIN3A LBD mod	MPTP inh	pCIP destab	beta cell repl	FAS-TE inh	MPTP counter	others
N#Cc1cc(C(=O)c2cc(F)ccc2O)cn(-c2nccs2)c1=O	-5	52*	-27	-2	-35	86*
O=S(=O)(Nc1nc2ccccc2nc1Nc1ccc(N2CCOCC2)cc1)c1cc(Cl)ccc1Cl	20*	86*	-52	-6	23	77*
CCCCCCCCCCCCCCCC[n+]1cccc2ccccc21	39*	76*	-2	-3	-154	102*
O=C(Nc1ccccc1)c1cc2ccccc2s1	10	-1	·	·	13	·
COc1ccc(-c2ocnc2C(=O)NCc2nn(-c3ccccc3)nc2C)cc1	2	98*	-13	-4	16	87*
NC(=S)n1[nH]c(-c2ccc([N+](=O)[O-])cc2)c(N=Nc2cccc(Cl)c2)c1=O	25*	90*	-19	-5	46	70*
CCCCCCOC(=O)c1ccc(N)cc1	0	0	-1	0	8	·
Cc1cccc(C(=O)Nc2ccccc2SCC(=O)Nc2ccc(C)c(Cl)c2)c1	15*	90*	-6	-5	1	83*
CC1(C(=O)Nc2cnc3ccccc3c2)CCN1Cc1ccc(OC(F)(F)F)cc1 (stereo not given)	·	7	·	·	20	·
O=C(Nc1ccc(OCC(F)(F)C(F)F)c(C(F)(F)F)c1)c1ccc(Cl)cc1	31*	91*	·	-3	38	84*
Cc1ccc(C)c(NC(=O)c2ccccc2NS(=O)(=O)c2cc([N+](=O)[O-])ccc2C)c1	17*	92*	16	-6	40	58*
CCC(CC)C(=O)Nc1cccc(S(=O)(=O)c2cccc(NC(=O)C(CC)CC)c2)c1	4	58*	-6	-2	-5	36*
N#CCC(=O)Nc1ccc(C(=O)OCC(=O)NCCCc2ccccc2)cc1	-2	-1	-2	0	4	·
CCC(Oc1ccccc1)C(=O)Nc1nnc(S(=O)(=O)N2CCCC2)s1 (stereo not given)	-5	85*	0	4	3	20*
COc1ccc(-n2cc(CNCCN3CCOC3=O)c(-c3ccccc3Cl)n2)cc1	-1	-1	-3	-2	-6	·
O=C(Nc1ccccc1)Nc1ccc2nnsc2c1	42*	83*	3	-4	14	72*
CC(=O)Nc1ccc(NC(=O)c2ccco2)cc1	-6	1	4	-1	-5	·
Cc1cccc(-n2c(=S)[nH]c3nc4c(cc3c2=O)COC(C)(C)C4)c1	-1	1	-2	-2	-4	·
C/C(=N\NS(=O)(=O)c1ccccc1)c1cc(Cl)cc(Cl)c1O	5	62*	-18	-5	4	75*
O=C(c1ccc([N+](=O)[O-])cc1Cl)N1CCN(Cc2ccccc2)CC1	·	-2	·	·	19	·
Cc1nc(SCc2nc3ccc(Br)cc3[nH]2)c2oc3ccccc3c2n1	-1	44	·	-5	5	·
Cc1ccc2oc(NC3=NC4(CCCC4)C4=C(CCCC4=O)N3)nc2c1	·	-1	·	·	9	·
CNc1ccc(-c2ccccc2OC)cn1	·	0	·	·	-9	·
CCCC1=NN2C(=N)/C(=C\c3cc(C)n(Cc4ccccc4)c3C)C(=O)N=C2S1	-5	32	-7	2	8	·
CN(C)C(CNc1ccc(C(F)(F)F)cn1)c1ccccc1 (stereo not given)	3	68*	0	-1	1	-4	MPTP swell DR=i;MPTP cs DR=>80
